This is a sample that favours compounds with a hit; in the whole collection about 5.2% have one here.
Sfp PPTase inh: inhibitors of Bacillus subtilis Sfp phosphopantetheinyl transferase. Q9F4F7. Biochemical Sfp PPTase activity, qHTS. Potency, µM, inactives show largest response in the series, negative = inhibition, usual class: inhibitors. 310,000 tested, 3.5% active. AID 1490;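 note: the enzyme is Sfp with the accession as filed and its product quenches rhodamine fluorescence; potency is the fitted concentration of half-maximal effect; 0% = enzyme reaction without inhibitor and -100% = no enzyme wells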
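Buffer: 50 mM Hepes-Na pH 7.6, 10 mM MgCl2, 0.01% Nonidet P-40, 0.01% BSA. Enzyme 15 nM, pre-exposed to compound 15 min; substrates then added and fluorescence change tracked over 30 min.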
Tau fluor cs: counter-screen for tau fibril formation inhibitors. 280,000 tested, 0.93% active. Potency, µM (titrated, usually from 57.7 µM), inactives show at the highest dose activity change, negative = decrease. AID 1463. tau K18 P301L Alexa594 fluorescence, heparin fibrillization; note: potency is the fitted concentration of half-maximal effect; nearly all actives have a fitted effect of over 55% in size
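Human tau K18 P301L (15 uM unlabeled, 0.24 uM Alexa 594-labeled) in 100 mM sodium acetate pH 7 with 20 uM heparin, 6 hr at 37 C. ThT 30 uM added, 1 hr ambient; Alexa 594 FP and total fluorescence read at 555/632 nm.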
Tau ThT inhib: inhibitors of human tau fibril formation, thioflavin T binding; P10636; recombinant tau K18 P301L, heparin-induced fibrillization, ThT fluorescence; Potency, µM (top dose mostly 57.4 µM), inactives show at the top dose activity, negative = inhibition, hits mostly inhibitors; 270,000 tested, 2.1% active; AID 1460; note: potency is the fitted concentration of half-maximal effect; nearly all actives have a fitted effect of over 55% in size
Target sequence (P10636 561-689 P618L limits assumed): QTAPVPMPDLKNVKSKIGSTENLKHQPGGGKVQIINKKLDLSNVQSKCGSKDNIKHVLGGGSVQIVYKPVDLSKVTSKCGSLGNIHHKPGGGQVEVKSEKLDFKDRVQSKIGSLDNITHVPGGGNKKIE
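Fibril formation assay: tau K18 P301L at 15 uM with trace Alexa 594 label, heparin inducer 20 uM, pH 7 sodium acetate buffer, 37 C for 6 hr; endpoint ThT signal.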
Tau fibril FP: blocks human tau fibril formation measured by polarization. K18 P301L tau heparin fibrillization, Alexa594 FP, 6 h. Potency, µM (series often up to 57.7 µM), for inactives: at the highest dose activity, negative = inhibition, usual class: inhibitors. 280,000 tested, 0.39% active. AID 1468; note: potency is the fitted concentration of half-maximal effect; nearly all actives have a fitted effect of over 55% in size
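Human tau K18 […] P301L fragment, 15 uM unlabeled plus 0.24 uM Alexa 594-labeled tau (final), with compound and 20 uM heparin in 100 mM sodium acetate pH 7; 6 hr at 37 C, then Alexa 594 FP read.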
FBPA coupling cs: coupling enzyme interference in Giardia aldolase counter-screen | coupling enzyme system counterscreen, AmpLite Red fluorescence | activity change, negative = inhibition, % at 58.2 µM, hits read low | AID 2472 | 290,000 tested, 0.67% active; in the data active = activity change below about -30%
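Coupling enzymes only (glyceraldehyde-3-phosphate) + compound, at 57.5 uM final, 10 min RT; add substrate/coupling/AmpLite Red mix, 20 min RT; fluorescence ex 525/em 598 nm. Actives flag coupling-system interference.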
* = called active by the depositor; ? = inconclusive; . = no result given; [ ] = another dose, or the depositor's remark. Unless noted, calls come from the whole dose curve; as a rule, active = well fitted curve in the direction sought with a large enough effect; inconclusive = small, poorly fitted or top-dose-only effect, or another doubt; inactive = no such curve, though single readings can be large; an effect the other way counts as inactive or inconclusive. Unless noted, % is set by controls: 0 for no effect and ±100 for the full control effect.

SMILES	Sfp PPTase inh	Tau fluor cs	Tau ThT inhib	Tau fibril FP	FBPA coupling cs
N=C(N)n1cccn1	50.1µM*	.	.	.	.
COc1ccc2cc1Oc1cc3c(cc1OC)CC[N+](C)(C)C3Cc1ccc(cc1)Oc1c(OC)c(OC)cc3c1C(C2)[N+](C)(C)CC3 (stereo not drawn)	-4.7%	.	.	.	.
CCN(C(=O)CN(C)S(=O)(=O)c1ccc2c(c1)c(=O)n(C)c(=O)n2C)c1ccc(OC)cc1	.	-10.8%	-8.0%	-8.0%	.
CCCCc1ccc(/C=C2/C(=O)ON=C2c2ccccc2)s1	-11.2%	-4.4%	?	-3.3%	8.7
CCNc1ccc(-c2nc(-c3ccncc3)no2)cc1[N+](=O)[O-]	.	2.3%	2.0%	-1.3%	.
Cc1cc(C)c(S(=O)(=O)N2CCC(n3c(C(F)(F)F)nc4cccnc43)CC2)c(C)c1	.	1.7%	5.3%	-1.1%	.
O=C(CCS(=O)(=O)c1ccc(F)cc1)Nc1nc(-c2ccncc2)cs1	12.6µM*	.	.	.	.
O=C(CCCN1C(=O)C(c2ccccc2)Oc2cccnc21)Nc1ccc(Br)cc1F (stereo not drawn)	.	-8.6%	4.3%	1.5%	.
Cn1c(C(=O)NCCN2CCOCC2)cc2c(=O)n(C)c3ccccc3c21	-11.3%	-3.2%	-0.2%	-4.7%	-2.3
Cc1cc(SCC(=O)c2cccc([N+](=O)[O-])c2)nc(=O)[nH]1	44.7µM*	.	.	.	.
Nc1nc(-c2ccco2)nn1S(=O)(=O)c1ccccc1	20.5%	-3.0%	-1.2%	13.2%	-0.3
Cc1cccc2c1c(N=NC(N)=S)c(O)n2C1OC(CO)C(O)C(O)C1O (stereo not drawn)	50.1µM*	.	.	.	-0.3
Cc1ccc(S(=O)(=O)CCC(=O)c2cccc([N+](=O)[O-])c2)cc1	22.4µM*	.	.	.	0.0
O=C1C(=O)N2C(=C1C(=O)N1CCCCCC1)c1ccccc1CC21CCCC1	14.2%	1.7%	-15.5%	-4.1%	-17.6
CCC(=O)Nc1ccc(Cl)c(-c2nc3ccccc3[nH]2)c1	.	-6.0%	-1.6%	0.1%	.
CN(CCc1ccccn1)C(=O)CC1C(=O)NCCN1Cc1ccc(-c2ccccc2)cc1 (stereo not drawn)	50.1µM*	-11.2%	?	-3.6%	-18.6
C=CCOc1cccc(C(=O)/C=C2/C(=O)Nc3ccccc32)c1	56.2µM*	.	.	.	1.1
O=[N+]([O-])c1cc(-c2nc(-c3ccco3)no2)ccc1NCc1ccccc1	.	-11.3%	-12.5%	3.8%	.
Nc1cc(Cl)nc(N/N=C/c2ccc([N+](=O)[O-])cc2)n1	4.6%	-22.6%	5.62µM*	3.5%	-3.5
COC(=O)C1=C(C)NC=C([N+](=O)[O-])C1c1ccc(OC)cc1 (stereo not drawn)	14.1µM*	-17.6%	?	-10.6%	-3.2
COC(=O)c1cc2oc3ccccc3c2n1Cc1nc(-c2cccc(Cl)c2)oc1C	.	-8.2%	-1.7%	-2.7%	.
COCCCNC(=O)C1CCCN(c2ncnc3onc(C)c23)C1 (stereo not drawn)	.	-12.7%	-3.1%	-19.3%	.
CCCC(=O)Nc1nc(C)c(-c2csc(Nc3ccccc3OC)n2)s1	-26.6%	15.8µM*[quencher]	12.6µM*	19.7%	0.8
CCOC(=O)N1CCN(C(=O)Nc2cccc3ccccc23)CC1	14.2%	1.6%	-2.4%	3.6%	-1.6
O=C(Nc1ncc([N+](=O)[O-])s1)c1ccc2c(c1)OCO2	?	.	.	.	-32.3*
SMILES	Sfp PPTase inh	Tau fluor cs	Tau ThT inhib	Tau fibril FP	FBPA coupling cs
Cc1nc(NS(=O)(=O)c2ccccc2)sc1NC(=O)Nc1ccccc1	44.7µM*	-9.3%	-6.4%	1.0%	-1.4
CCc1nnc(NS(=O)(=O)c2ccc(NC(=S)NC(=O)/C=C/c3ccc(OC)cc3)cc2)s1	79.4µM*	-5.7%	-0.9%	4.7%	5.2
COc1ccc(NC(=O)c2oc3ccc(S(=O)(=O)N4CCCCC4)cc3c2C)cc1Cl	.	-19.6%	14.1%	?	.
COC(=O)N1CCC2(CC1)CN(c1ccc(-c3ccccc3)cc1)C2	0.8%	.	.	.	-1.0
COc1ccc(-c2onc(C)c2C)cc1S(=O)(=O)N1CCN(c2cc(C)ccc2C)CC1	.	-27.7%	-7.6%	-1.2%	.
CCOc1ccc(OCc2ccc(C(=O)N/N=C(\C)c3ccccn3)cc2)cc1	16.2%	-1.8%	?	7.7%	0.6
COc1ccccc1OCc1cc(C(=O)N2CCN(C)C(c3ccccc3)C2)no1 (stereo not drawn)	11.7%	.	.	.	.
CCOC(=O)c1c(C)oc2c1c1c(c3ccccc32)OCN(Cc2cccnc2)C1	?	?	17.8µM*	?	-56.6*
O=C1/C(=C\c2cc([N+](=O)[O-])ccc2O)SC(=S)N1Cc1ccc(Cl)cc1	?	.	.	.	5.4
CC(=O)Nc1cccc(NC(=O)Cc2csc(COc3cccc(C)c3)n2)c1	.	-17.0%	-11.0%	-3.0%	.
CCOC(=O)c1sc(NC(=O)Nc2ccc(Cl)cc2)cc1C	-10.0%	3.16µM*[quencher]	-15.1%	?	-0.8
CCOC(=O)c1sc(SCC(=O)Nc2ccc(N(C)C)cc2)nc1N	-4.2%	?	14.1µM*	7.8%	-1.1
CC(C)(C)NS(=O)(=O)c1ccc2[nH]c3c(c2c1)CCCCC3	6.6%	.	.	.	5.9
NCCNc1cccc2ccccc12	70.8µM*	.	.	.	.
COc1cc(-c2nc(-c3ccc(Br)o3)no2)cc(OC)c1OC	-7.3%	-12.4%	-10.7%	-5.8%	5.8
CN(C)S(=O)(=O)c1cccc(C(=O)OCC(=O)Nc2sccc2C#N)c1	79.4µM*	-11.2%	-5.3%	4.3%	1.6
O=C1OC(Nc2ncccn2)c2ccccc21 (stereo not drawn)	14.7%	-5.6%	-8.9%	-3.9%	-0.5
Cc1cccc(N2CCN(C(=O)c3cn(CC(C)C)c(=O)c4c3c3ccccc3n4C)CC2)c1C	.	-9.1%	-10.9%	5.0%	.
CCOC(=O)CCCc1sc(N)nc1-c1[nH]c(=O)[nH]c1C	22.4µM*	4.3%	-8.7%	-8.3%	-11.9
O=C(CCc1ccccc1)NNC(=S)NC(=O)c1ccc(Cl)cc1	50.1µM*	-8.3%	-19.6%	1.9%	4.2
COc1ccc(-c2nn(C)c3sc(C(=O)NCc4ccco4)cc23)cc1OC	-19.3%	9.1%	12.7%	7.4%	-0.2
O=C1c2ccccc2-c2onc3c(N4CCN(C5CCCCC5)CC4)cc(NCCO)c1c23	.	?	7.08µM*	-10.6%	.
O=C(O)CSc1cc(C(=O)c2cc(F)ccc2O)cn2c(=O)c3c(-c4ccccc4)csc3nc12	-20.0%	-25.3%	28.2µM*	-12.6%	13.0
Cc1ccc(NC(=S)NNc2ccc([N+](=O)[O-])cc2S(=O)(=O)Nc2ccccc2C(=O)O)cc1C	39.8µM*	?	7.94µM*	?	0.3
CCCOc1ccccc1/C=C1/C(=O)ON=C1C	56.2µM*	.	.	.	3.4
CCOc1cc([N+](=O)[O-])c2nc(N)sc2c1	-0.2%	-20.7%	20µM*	3.4%	-0.3
